LmPK inhibitor: blocks Leishmania mexicana pyruvate kinase activity; actives 0.37% (n = 290,000); Potency, µM (top dose mostly 57.5 µM), for inactives: at the top dose activity change, negative = inhibition, usual class: inhibitors; AID 1721; purified LmPK, Kinase-Glo ATP luminescence, 1 h
Target sequence (Q27686 whole entry, looked up): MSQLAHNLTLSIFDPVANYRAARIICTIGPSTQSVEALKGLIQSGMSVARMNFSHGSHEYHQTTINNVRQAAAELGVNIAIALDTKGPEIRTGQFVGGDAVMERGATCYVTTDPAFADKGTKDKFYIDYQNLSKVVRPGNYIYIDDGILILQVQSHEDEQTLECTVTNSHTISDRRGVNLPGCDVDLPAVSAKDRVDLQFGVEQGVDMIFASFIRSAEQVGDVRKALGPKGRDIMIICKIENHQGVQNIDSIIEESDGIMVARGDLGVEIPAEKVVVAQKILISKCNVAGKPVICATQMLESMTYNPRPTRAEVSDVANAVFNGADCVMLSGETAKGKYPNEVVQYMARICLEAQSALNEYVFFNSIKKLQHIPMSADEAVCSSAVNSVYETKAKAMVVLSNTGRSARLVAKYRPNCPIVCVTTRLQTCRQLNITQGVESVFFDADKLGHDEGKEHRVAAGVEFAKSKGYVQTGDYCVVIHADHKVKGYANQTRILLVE
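qHTS format; LmPK 0.1 nM; substrates PEP 0.5 mM and ADP 0.1 mM. One-hour room-temperature incubation, then coupled luciferase luminescence; 0.5 nM enzyme wells mark activation.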
Giardia FBPA inh: inhibitors of Giardia lamblia fructose-1,6-bisphosphate aldolase; A8B2U2; purified Giardia FBPA; Potency, µM (top dose mostly 59.6 µM), without a hit: at the top dose activity, negative = inhibition, usual class: inhibitors; actives 0.71% (n = 290,000); AID 2451; also: nearly all actives have a fitted effect of over 55% in size
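40 nM FBPA preincubated 10 min at RT with compound (up to 57.5 uM final), then substrate plus GAPDH/TPI/NAD/arsenate coupling and diaphorase/resazurin added. Fluorescence read after 20 min at RT, 525/598 nm.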
TbPYK inhibitor: inhibitors of Trypanosoma brucei pyruvate kinase; actives 0.12% (n = 410,000); Potency, µM (highest dose often 76.8 µM), for the others: at the highest dose activity, negative = inhibition, usual class: inhibitors; AID 624173; TbPYK enzyme, Kinase-Glo Plus ATP luminescence, 45 min; also: nearly all actives have a fitted effect of over 50% in size
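Glycolytic pyruvate kinase of T. brucei was incubated with substrate, test compound and 130 uM ADP for 45 minutes at room temperature. Luminescent Kinase-Glo Plus signal was measured after 10 minutes.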
RE007 growth inh: less growth of the S. pombe RE007 Vpr strain; actives 0.21% (n = 360,000); AID 651644; S. pombe RE007 Vpr strain, BacTiter-Glo ATP luminescence, 24 h; Potency, µM (series often up to 92.2 µM), for inactives: at the top dose activity change, negative = less growth, actives largely listed as inhibitors; active = well fitted falling curve with a large enough effect; inconclusive = small, poorly fitted or top-dose-only effect; inactive = no such curve, though single readings can be large or run the other way; also: nearly all actives have a fitted effect of over 50% in size
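Fission yeast strain RE007, carrying one chromosomally integrated HIV-1 vpr copy, was seeded at OD 0.01 in PMG+AL medium with 23 nL pinned compound. After 24 h at 30 °C and 99% humidity, viability was read by BacTiter-Glo luminescence.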
Sm TGR inh: inhibitors of Schistosoma mansoni thioredoxin glutathione reductase | Q962Y6 | actives 3% (n = 360,000) | Potency, µM (titrated, usually from 114 µM), for inactives: at the top dose activity change, negative = inhibition, usual class: inhibitors | purified TGR, DTNB reduction, TNB absorbance 405 nm | AID 485364; also: nearly all actives have a fitted effect of over 60% in size
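TGR 20 nM + NADPH 100 uM (dispensed conc.), cpd preinc 15 min RT; start with NADPH (500 uM addition) then DTNB (15 mM addition). Kinetic TNB absorbance, 405 nm filter. Four-parameter Hill fit across titration.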
* hit, by the source's call; u = inconclusive; x = not tested or not shown; [ ] = remark or other dose. Only some compounds are listed: those with a hit (about 3.3% of all), similar ones and a draw of the others. Unless noted, calls follow the shape of the dose curve; as a rule, active = well fitted curve in the direction sought with a large enough effect; inconclusive = small, poorly fitted or top-dose-only effect, or another doubt; inactive = no such curve, though single readings can be large; an effect the other way counts as inactive or inconclusive. % is scaled to controls: 0 for no effect and ±100 for the full control effect; potency is read from the fitted curve at half-maximal effect.

SMILES	LmPK inhibitor	Giardia FBPA inh	TbPYK inhibitor	RE007 growth inh	Sm TGR inh
CCOC(=O)C1CCN(C2CC(=O)N(c3ccc(OCC)cc3)C2=O)CC1 (configuration not stated)	1%	6%	4%	18µM*	50µM*
CN1CCc2c(sc3c2C(=O)NC(c2ccccn2)N3)C1 (configuration not stated)	2%	u	-11%	-1%	40µM*
O=[N+]([O-])c1cc(/C=N\Nc2nccs2)ccc1O	u	u	x	x	28µM*
CN(C)C(=S)SC(=S)N(C)C	x	16µM*	u	x	x
COc1ccc(N(C(C)C(=O)NCc2ccco2)S(C)(=O)=O)cc1 (configuration not stated)	4%	-11%	-19%	13%	25µM*
COc1ccccc1-c1nc(S(=O)(=O)c2ccc(Cl)cc2)c(N2CCCCCC2)o1	x	x	0%	x	u
Cc1cc(C)c(C)c(S(=O)(=O)Nc2ccc3cn[nH]c3c2)c1C	x	x	0%	15%	u
CCN1CCN(c2ncnc3scc(-c4ccc(C)c(C)c4)c23)CC1	9%	-2%	-1%	-27%	9%
CSc1ncccc1C(=O)NCCc1ccc(Cl)cc1	8%	-1%	4%	31%	5%
COC(=O)C1=C(C)N(Cc2ccccc2)C(=O)/C1=C\c1ccco1	-6%	-5%	-8%	8%	8.9µM*
Cc1ccc(C(C(=O)NC(C)(C)C)N(Cc2ccco2)C(=O)Cn2nnc(-c3cccs3)n2)cc1 (configuration not stated)	2%	1%	5%	20%	1%
Cc1ccc2nc(SCC(=O)NCc3ccco3)c(C)cc2c1	2%	7%	-3%	5%	40µM*
C=CCNC(=S)Nc1c(C(=O)OC)[nH]c2cc(OC)ccc12	-20%	-9%	-24%	20%	1.8µM*
Cc1ccc(C)c(S(=O)(=O)N2CCN(Cc3cc4c(cc3O)OCO4)CC2)c1	x	x	1%	-20%	0.63µM*
COc1cc2c(cc1OC)CN(Cc1cc(OC)c(O)c(OC)c1)CC2	-1%	-19%	1%	-8%	8.9µM*
N#CC1(C#N)CC(C=O)=C(N)C1(C#N)CC(=O)c1ccc(F)cc1 (configuration not stated)	4%	u	-5%	-4%	20µM*
Cc1ccc(C(NC(N)=O)c2ccccc2)cc1 (configuration not stated)	-5%	1%	1%	5%	-2%
CCN(CC)c1ccc(S(=O)(=O)N2CCOCC2)cc1NC(=O)C1CC1	x	x	9%	17%	-13%
CN1CCN/C1=C(/C(Cl)=C(Cl)Cl)[N+](=O)[O-]	0%	u	2%	-3%	1.1µM*
COCC1CCCN(C(=O)c2cc(COc3cncc(Cl)c3)on2)C1 (configuration not stated)	0%	2%	-8%	10%	-30%
O=S(=O)(c1ccccc1)c1nc(-c2ccco2)oc1N1CCCCC1	-7%	13%	7%	10%	45µM*
COC(CN(C)C(C(=O)NC1CCCCC1)c1ccccc1)OC (configuration not stated)	2%	1%	-6%	31%	u
Cc1cc(-c2n[nH]c(=S)n2/N=C/c2ccc(Br)s2)n[nH]1	-18%	16%	1.1µM*	x	-7%
COC(=O)CSc1nc2sc3c(c2c(=O)n1-c1ccccc1)CCN(C)C3	2%	-16%	-4%	-4%	35µM*
COc1ccc(CNC(=O)C2CCN(S(=O)(=O)N3CCCC3)CC2)c(OC)c1	2%	6%	-22%	4%	0%
SMILES	LmPK inhibitor	Giardia FBPA inh	TbPYK inhibitor	RE007 growth inh	Sm TGR inh
C=CCNC(=O)/C(=C\c1ccco1)NC(=O)c1ccco1	-4%	5%	-3%	1%	-3%
CCOc1ccc(NS(=O)(=O)c2cc(NC(=O)C3CC3)ccc2C)cc1Br	x	x	-10%	-3%	x
CSc1cccc(N2CC(C(=O)Nc3ccccc3N3CCCC3)CC2=O)c1 (configuration not stated)	x	x	-5%	-21%	4%
Cc1nnc(NC(=O)c2ccc(-c3ccc(Cl)cc3)o2)s1	x	x	4%	-29%	-5%
COc1ccc(Cc2nnc(N=Nc3c(O)[nH]c4ccc(Br)cc34)[nH]c2=O)cc1	0%	3%	1%	18%	3%
O=C(COc1ccc([N+](=O)[O-])cc1)Nc1ccc(N2CCN(C(=O)c3ccco3)CC2)cc1	-11%	x	3%	-2%	35µM*
CCOC(=O)C1(Cc2cccc(OC)c2)CCCN(C(=O)c2ccc(OC)o2)C1 (configuration not stated)	-5%	x	-1%	-11%	50µM*
Cc1ccc(CCNC(=O)c2cc(-c3ccc(Cl)cc3)n[nH]2)cc1	x	x	5%	x	7%
C[C@@H](Cc1ccccc1)NCCC(c1ccccc1)c1ccccc1	x	-4%[21.7 µM]	-4%[33.2 µM]	x	x
COc1cc(CN2CCN(c3ccccc3F)CC2)cc(OC)c1O	-7%	-30%	-2%	-6%	14µM*
O=C(O)c1cccc2c1Cc1cc(Cl)ccc1-2	x	x	0%	6%	x
O=C(CSc1ccc(-c2ccco2)nn1)Nc1ccccc1	1%	-15%	-22%	8%	7.1µM*
CCCCN(C(=O)c1ccc2c(c1)OCCO2)c1c(N)n(CCCC)c(=O)[nH]c1=O	x	x	-7%	29%	0%
COc1ccc(NC(=O)CSc2nnc(-c3ccoc3C)n2CC2CCCO2)cc1 (configuration not stated)	2%	8%	-3%	5%	-3%
CCCC1O[C@@H]2C[C@H]3[C@@H]4CCC5=CC(=O)C=C[C@]5(C)[C@H]4[C@@H](O)C[C@]3(C)[C@]2(C(=O)CO)O1 (some centres not stated)	2%	-8%	2%	-9%[18.4 µM]	-1%
C[N+]1(C)C2CCC1CC(OC(=O)C(O)c1ccccc1)C2 (configuration not stated)	x	3%	-8%	x	x
O=S(=O)(Cc1ccco1)Cc1nc(-c2ccc(Cl)cc2)cs1	4%	1%	1%	-14%	-32%
O=C(c1cc2cc(Cl)ccc2[nH]1)N1CCN(C(=O)c2ccco2)CC1	12%	x	0%	7%	16µM*
